Experimental data reported in PubChem BioAssay.

Test: inhibitors of Sendai virus-induced IRF3 signaling, primary screen, TLR/RLR signaling modifier project, cell-based, Sendai virus stimulus, luciferase, 10K MLSCN set (AID 602276);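 note: firefly luciferase from ISG56 promoter only with Renilla not read in this screen; 0% = Sendai virus plus DMSO and 100% = medium plus DMSO without virus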
Settings: HEK293 RL24 IRF3 luciferase reporter, at 10 µM, active compounds read high;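 active = inhibition at or above 50% at 10 µM; inactive = inhibition below 50%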

inhibition, inactive:
COc1ccccc1CCNC(=O)C1CCCO1 (stereo not given) 0.904%, CSc1ccccc1NC(=O)C1CCCO1 (stereo not given) -13.9%, Cn1c(=O)cc(OCCCC(=O)N2CCCCC2)c2ccccc21 -4.34%, CCCc1[nH]nc2c1C(c1cn[nH]c1-c1ccc(F)cc1)C(C#N)=C(N)O2 (stereo not given) 18.7%, CN1C(=S)SC(C)(NO)C1(C)C (stereo not given) 15.4%, O=C(NCc1ccc2c(c1)OCO2)C1CCC(CNc2c(N3CCCCC3)c(=O)c2=O)CC1 (stereo not given) 7.38%, CC(C)(CO)NC(=O)CCCOc1ccc(Cl)cc1Cl -27.2%, CN(C(=O)C1CCOC1)c1nnc(-c2cccnc2)s1 (stereo not given) -22%, COc1ccc(OC)c2[nH]c(=O)c(CCNC(=O)CC(C)C)cc12 -1.86%, COc1ccc(S(=O)(=O)N2CCCC2C(=O)Nc2ccc(O)cc2)cc1 (stereo not given) 1.14%, CCN(CC)Cc1nc2c(c(=O)[nH]1)C1(CCCCC1)Cc1ccccc1-2 10%, COc1ccc(NC(=O)C2CCCCN2S(=O)(=O)c2ccc(F)cc2)cc1 (stereo not given) 15.6%, CCOC(=O)c1c(NC(=O)c2cccs2)sc2c1CCN(C(=O)OCC)C2 10.1%, Cc1c(NC(=O)c2ccc(COc3ccc4ccccc4c3)o2)c(=O)n(-c2ccccc2)n1C -13.4%, CCOc1ccccc1N(C(=O)c1ccco1)C(C(=O)NC1CCCC1)c1cccnc1 (stereo not given) -2.81%, CCn1cc(C(=O)NCc2ccccc2OC)c(=O)c2cc(S(=O)(=O)N(C)C)ccc21 13.2%, CC1CCCN(C(=O)CN2CCN(C(=O)c3ccco3)CC2)C1 (stereo not given) 7.97%, N#Cc1nc(COc2ccccc2Cl)oc1N1CCCCCC1 0.19%, Cc1nc2sc(C(c3cccc(F)c3)N3CCC(C)CC3)c(O)n2n1 (stereo not given) 14.4%, CC1CCCN(c2ccc(C(=O)NCc3cccs3)cn2)C1 (stereo not given) -37.8%, O=C(C1CCC(CNS(=O)(=O)c2cccc3cccnc23)CC1)N1CCCC1 (stereo not given) -0.546%, O=C1c2ccccc2C(Nc2ccc3c(c2)OCO3)N1Cc1ccc2c(c1)OCO2 (stereo not given) -3.95%, NC(=O)C1CCN(C(=O)c2cc3n(n2)C(C(F)(F)F)CC(c2ccco2)N3)CC1 (stereo not given) 18.6%, O=C(Cn1ncc2c1-c1ccccc1OC2)Nc1ccc(Cl)cn1 9.19%, O=C(NC1CCCCC1)C(c1ccc(Cl)cc1)N(C(=O)c1cnccn1)c1ccc2c(c1)OCO2 (stereo not given) 11.2%, COc1ccc(NC(=O)c2cnc3n(c2=O)CCS3)cc1OC -2.41%, COc1ccccc1N1CCN(C(=O)CSc2nc3ncnc(N)c3[nH]2)CC1 16%, CC(C)(C)c1nc(CN2CCOCC2)ccc1O 10.4%, Cc1ccccc1C(=O)NC1CCN(Cc2nnnn2Cc2ccccc2)CC1 7.81%, COCCn1c(C)c(C(=O)O)sc1=S 9.55%, Cc1sc2nc(SCC(=O)N3CCN(CCO)CC3)n(-c3ccccc3)c(=O)c2c1C 16.8%, O=C(c1ccco1)N1CCN(c2nc(C(F)(F)F)nc3c2nnn3Cc2ccccc2)CC1 3.06%, Cc1ccccc1CN1CCN(C(=O)c2cccc(F)c2)CC1 7.31%, CCOC(=O)c1c(COC(=O)c2ccco2)nc2ccccc2[n+]1[O-] 17.9%, COC(=O)CCCCC(=O)C1C(=O)CC(C)(C)C(C(=O)OC)C1=O (stereo not given) -9.68%, COCCn1c(CN2CCN(c3ccccc3F)CC2)nc2c1c(=O)n(C)c(=O)n2C -11.5%, CC(C)(C#N)Nn1cnnc1 11.7%, CCC(C)(C(=O)NC1CCCC1)N(Cc1cccs1)C(=O)Cc1cccs1 (stereo not given) 14.4%, COc1cccc(CN=CC2=C(O)CC(C)(C)CC2=O)c1OC 1.64%, Cc1[nH]c2c(C)cccc2c(=O)c1Br 14.8%
